Measurements reported in the supplement of paper PMC4466140.

target: AgAbp1; assay: SPOT peptide array binding signal intensity (averaged, normalized) (arbitrary units (background-subtracted, floor 0; scale differs between SH3 domains)); higher = stronger binding of the SH3 domain to the peptide
Summary of the method: (§1)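 GST-fused SH3 domains, from four yeast species, were produced in E. coli BL21(DE3) and captured on glutathione Sepharose. Membranes of cellulose carrying synthetic 15-mer peptides, in which cysteines had been replaced by serines, were exposed to each domain at 10 μg/ml overnight at 4°C in TBS-based blocking buffer. After anti-GST antibody, an HRP anti-mouse secondary and luminol, spots were imaged and quantified using Genespotter. Binding signal is normalized and background-subtracted spot intensity, averaged over replicates, in arbitrary units that differ between domains.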

Binder | SPOT peptide array binding signal intensity
LLGRKRPVMERVVDI | ≤ 0

target: AgBbc1; assay: as above
Summary of the method: as §1

Binder | SPOT peptide array binding signal intensity
LLGRKRPVMERVVDI | 27

target: AgBem1-D1; assay: as above
Summary of the method: as §1

Binder | SPOT peptide array binding signal intensity
LLGRKRPVMERVVDI | 41

target: AgBzz1-D1; assay: as above
Summary of the method: as §1

Binder | SPOT peptide array binding signal intensity
LLGRKRPVMERVVDI | 47

target: AgBzz1-D2; assay: as above
Summary of the method: as §1

Binder | SPOT peptide array binding signal intensity
LLGRKRPVMERVVDI | 35

target: AgCyk3; assay: as above
Summary of the method: as §1

Binder | SPOT peptide array binding signal intensity
LLGRKRPVMERVVDI | 1

target: AgFus1; assay: as above
Summary of the method: as §1

Binder | SPOT peptide array binding signal intensity
LLGRKRPVMERVVDI | 142

target: AgHof1; assay: as above
Summary of the method: as §1

Binder | SPOT peptide array binding signal intensity
LLGRKRPVMERVVDI | 2.5

target: AgHse1; assay: as above
Summary of the method: as §1

Binder | SPOT peptide array binding signal intensity
LLGRKRPVMERVVDI | 586

target: AgLsb1; assay: as above
Summary of the method: as §1

Binder | SPOT peptide array binding signal intensity
LLGRKRPVMERVVDI | 0.25

target: AgLsb4; assay: as above
Summary of the method: as §1

Binder | SPOT peptide array binding signal intensity
LLGRKRPVMERVVDI | 65.5

target: AgMyo5; assay: as above
Summary of the method: as §1

Binder | SPOT peptide array binding signal intensity
LLGRKRPVMERVVDI | 3.5

target: AgNbp2; assay: as above
Summary of the method: as §1

Binder | SPOT peptide array binding signal intensity
LLGRKRPVMERVVDI | 144

target: AgRvs167; assay: as above
Summary of the method: as §1

Binder | SPOT peptide array binding signal intensity
LLGRKRPVMERVVDI | 3.67

target: AgSho1; assay: as above
Summary of the method: as §1

Binder | SPOT peptide array binding signal intensity
LLGRKRPVMERVVDI | 76.5

target: AgSla1-D1-D2; assay: as above
Summary of the method: as §1

Binder | SPOT peptide array binding signal intensity
LLGRKRPVMERVVDI | 18

target: AgSla1-D3; assay: as above
Summary of the method: as §1

Binder | SPOT peptide array binding signal intensity
LLGRKRPVMERVVDI | 0.5

target: CaAbp1-D1; assay: as above
Summary of the method: as §1

Binder | SPOT peptide array binding signal intensity
LLGRKRPVMERVVDI | 21

target: CaAbp1-D2; assay: as above
Summary of the method: as §1

Binder | SPOT peptide array binding signal intensity
LLGRKRPVMERVVDI | 51

target: CaBbc1; assay: as above
Summary of the method: as §1

Binder | SPOT peptide array binding signal intensity
LLGRKRPVMERVVDI | 99.5

target: CaBem1-D1; assay: as above
Summary of the method: as §1

Binder | SPOT peptide array binding signal intensity
LLGRKRPVMERVVDI | 60.5

target: CaBzz1-D1; assay: as above
Summary of the method: as §1

Binder | SPOT peptide array binding signal intensity
LLGRKRPVMERVVDI | 236

target: CaBzz1-D2; assay: as above
Summary of the method: as §1

Binder | SPOT peptide array binding signal intensity
LLGRKRPVMERVVDI | 63.5

target: CaCyk3; assay: as above
Summary of the method: as §1

Binder | SPOT peptide array binding signal intensity
LLGRKRPVMERVVDI | 46

target: CaFus1; assay: as above
Summary of the method: as §1

Binder | SPOT peptide array binding signal intensity
LLGRKRPVMERVVDI | 398

target: CaHof1; assay: as above
Summary of the method: as §1

Binder | SPOT peptide array binding signal intensity
LLGRKRPVMERVVDI | 0.5

target: CaHse1; assay: as above
Summary of the method: as §1

Binder | SPOT peptide array binding signal intensity
LLGRKRPVMERVVDI | 54

target: CaLsb1; assay: as above
Summary of the method: as §1

Binder | SPOT peptide array binding signal intensity
LLGRKRPVMERVVDI | ≤ 0

target: CaLsb4; assay: as above
Summary of the method: as §1

Binder | SPOT peptide array binding signal intensity
LLGRKRPVMERVVDI | 163

target: CaMyo5; assay: as above
Summary of the method: as §1

Binder | SPOT peptide array binding signal intensity
LLGRKRPVMERVVDI | 10.8

target: CaNbp2; assay: as above
Summary of the method: as §1

Binder | SPOT peptide array binding signal intensity
LLGRKRPVMERVVDI | 595

target: CaRvs167; assay: as above
Summary of the method: as §1

Binder | SPOT peptide array binding signal intensity
LLGRKRPVMERVVDI | 14.8

target: CaRvs167-3; assay: as above
Summary of the method: as §1

Binder | SPOT peptide array binding signal intensity
LLGRKRPVMERVVDI | 1.75

target: CaSho1; assay: as above
Summary of the method: as §1

Binder | SPOT peptide array binding signal intensity
LLGRKRPVMERVVDI | 374

target: CaSla1-D1-D2; assay: as above
Summary of the method: as §1

Binder | SPOT peptide array binding signal intensity
LLGRKRPVMERVVDI | 154

target: CaSla1-D3; assay: as above
Summary of the method: as §1

Binder | SPOT peptide array binding signal intensity
LLGRKRPVMERVVDI | 150

target: ScAbp1; assay: as above
Summary of the method: as §1

Binder | SPOT peptide array binding signal intensity
LLGRKRPVMERVVDI | 33
